Screening results from PubChem BioAssay.
A selection: hits, their analogues and other compounds. The true share with any hit is near 4.1%.
aSyn UTR inh – 5' untranslated region of α-synuclein, MLPCN primary screen. alpha-synuclein 5'UTR reporter, inhibitor activity. inhibition, % (tested at 7.5 µM). 0.82% of 300,000 active; in the data active means inhibition above about 60%; inconclusive means no clear call, values can overlap the other calls;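 further: H4 neuroglioblastoma cells stably carrying SNCA 5'UTR luciferase fusion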
Beta apoptosis – blocks beta cell apoptosis | AID 435005 | protection from apoptosis, % (no concentration beside the values) | INS-1E cytokine-induced death, ATP luminescence, 48 h; percent of positive-control rescue, neutral wells zero | 0.8% of 300,000 active;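 active means Every replicate reaches about 75%, or at least half do and their mean reaches it too, limit read from the data; inconclusive means At least half of replicates reach the limit but their mean does not; inactive means Under half of replicates reach the limit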;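 further: higher means more ATP so stronger rescue from cytokine killing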
Mdm2 MdmX PPI – inhibitors of human Mdm2/MdmX interaction | SaOS-2 split-luciferase Mdm2/MdmX complementation, luminescence | O15151+Q00987 | inhibition, % at 8 µM | 3% of 330,000 active | AID 485346;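 active means inhibition of at least 50% at 8 µM in the primary screen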
Bfl-1 A1 inh – inhibitors of the anti-apoptotic protein A1, read as caspase activation. 0.066% of 330,000 active. MEF A1-2A-BIM cells, Caspase-Glo 3/7 luminescence, 3 h; percent of clofoctol response, vehicle zero. caspase activation, % (test concentration not listed);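 active means over half of replicate activation scores above 10%, or exactly half above 10 with the replicate mean above 10; inconclusive means replicate mean below 10 yet half the replicates above 10; inactive means over half of replicates below 10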
CSC inhib – blocks cancer stem cells. cancer stem cell-like cells viability, luminescence. inhibition, % at 7.5 µM. 1.1% of 300,000 active; in the data active means inhibition above about 75%; inconclusive means no clear call, values can overlap the other calls; tested in HMLE shEcad cells
Mdm2-MdmX conf – human Mdm2/MdmX binding inhibition, confirmed; shares compounds with Mdm2 MdmX PPI; luminescent assay; inhibition, % at 8 µM; 55% of 10,000 active; AID 489028; in the data active means inhibition above about 40%
Full FLuc ctr – full-length luciferase inhibition in Mdm2/MdmX counter-screen. shares compounds with Mdm2 MdmX PPI. inhibition, % at 8 µM. SaOS-2 full-length luciferase counterscreen, luminescence. AID 504607. 77% of 6,200 active;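 active means mean inhibition at 8 µM reaching about 37%, which flags the compound as non-specific, limit read from the data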;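 further: p53-null SaOS-2 cells with luciferase driven by a doxycycline-inducible promoter; compound on cells about two nights before reading with doxycycline added after day one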
A number is an active result; – = inactive; ? = inconclusive; · = not tested or not shown.

SMILES	aSyn UTR inh	Beta apoptosis	Mdm2 MdmX PPI	Bfl-1 A1 inh	CSC inhib	Mdm2-MdmX conf	Full FLuc ctr
CC(C)(C)OC(=O)NCc1ccc(NC(=O)c2nc[nH]c2C(=O)NCCCCCCNC(=O)c2[nH]cnc2C(=O)Nc2ccc(CNC(=O)OC(C)(C)C)cc2)cc1	·	–	–	–	–	·	·
CC(Sc1nnc(-c2cccnc2)n1N)C(=O)Nc1ccc2c(c1)OCCO2 (stereo not given)	·	·	–	·	·	·	·
C=CCNc1oc(-c2cccc(F)c2)nc1C#N	·	·	–	·	·	·	·
O=C(CN(CCc1ccccc1)Cc1ccccc1)Oc1ccccc1P(=O)(O)O	–	–	–	–	–	·	·
COc1ccc(CN2CCCC(C(=O)Nc3cccc(-n4cnnn4)c3)C2)c(C)c1C (stereo not given)	–	–	–	–	–	·	·
Cc1occc1C(=O)Nc1cccc(C(=O)NCc2ccccc2)c1	–	–	–	–	–	·	·
COc1ccc(-c2nnc(SCc3nc4ccccc4c(=O)[nH]3)o2)cc1	–	–	73	–	–	58	105
O=C(NC1CCN(S(=O)(=O)c2cccc(Cl)c2)CC1)C1CCCCC1	–	–	–	–	–	·	·
COc1ccc(CCNC(=O)c2cc(-c3ccncc3)nc3ccc(S(=O)(=O)N4CCOCC4)cc23)cc1OC	–	·	–	–	–	·	·
COc1ccc(/C=N/NC(=O)c2cccnc2)cc1COc1ccc(NC(C)=O)cc1	–	–	52	–	–	–	·
CCOC(=O)c1[nH]c2ccc(Cl)cc2c1NC(=O)/C=C/c1ccc2c(c1)OCO2	–	–	56	–	–	45	94
Cc1c(NC(=O)c2cccc(NC(=O)Cc3ccc(F)cc3)c2)c(=O)n(-c2ccccc2)n1C	·	–	–	–	·	·	·
COc1ccccc1-c1cc(C(F)(F)F)nc(S(=O)(=O)CCCC(=O)N2CCCCC2C)n1 (stereo not given)	–	–	97.0	–	–	68.8	–
COc1cc(OC)cc(C(=O)Nc2ccc3c(c2)CCCN3C(=O)c2cccs2)c1	–	–	78	–	–	60	86
COc1ccc(Br)cc1/C=N/NC(=O)c1ccco1	–	·	–	–	–	·	·
CCC1CCCCN1CCCNC(=O)c1cn(CC)c2ccc(S(=O)(=O)N3CCc4ccccc4C3)cc2c1=O (stereo not given)	–	–	90	–	–	50	55
O=C(CN1C(=O)NC2(CCCc3ccccc32)C1=O)NCc1cccs1 (stereo not given)	·	–	–	–	·	·	·
COc1ccc(NC(=O)COC(=O)C2CC2)cc1S(=O)(=O)N1CCCCC1	·	–	–	–	·	·	·
CC(C)N(C(=O)[C@H]1CC(CC(=O)NCC23CC4CC(CC(C4)C2)C3)C(=O)N2CCc3c([nH]c4ccccc34)[C@]12C)C(C)C (stereo not given in full)	·	·	59	·	·	–	·
COc1ccccc1/C=N/Nc1cc(C)nc(N2CCOCC2)n1	–	–	–	–	–	·	·
Cc1cc(/C=C2\SC(=S)N(C)C2=O)c(C)n1-c1ccccc1O	–	–	85.6	–	97.9	89.5	108.2
C[C@]12c3[nH]c4ccc(Cl)cc4c3CCN1C(=O)[C@@H](CC(=O)NCc1cccc(C(F)(F)F)c1)C[C@@H]2C(=O)N1CCCCC1	·	·	81	·	·	–	·
Cc1cc(C)c2nc(SCC(=O)N3CC(=O)Nc4ccccc43)c(C#N)cc2c1	67	–	69	–	–	71	112
C#CCOCCOCCOCCNc1nc(N2CCN(C(=O)CCCCCCCCCCNC(=O)[C@H](CO)n3cc(CCCSC)nn3)CC2)nc(N2CCN(C(=O)CCCCCCCCCCNC(=O)[C@H](CCCCN)n3cc(C[C@@H](C)CC)nn3)CC2)n1	110.1	–	100.2	–	126.6	56.8	–
CCN(Cc1nc2cc(Cl)ccc2c(=O)[nH]1)C(=O)CN1C(=O)NC2(CCCCC2C)C1=O (stereo not given)	·	·	–	·	·	·	·
SMILES	aSyn UTR inh	Beta apoptosis	Mdm2 MdmX PPI	Bfl-1 A1 inh	CSC inhib	Mdm2-MdmX conf	Full FLuc ctr
Cc1ccc(-c2oc3ccccc3c(=O)c2O)cc1	–	–	84.1	–	–	50.8	–
CC(C)(C)OC(=O)C(C)(C)Sc1nnc(N)s1	–	–	–	–	–	·	·
Cc1ccc(-c2nnc(N3CCN(c4ccccn4)CC3)c3ccccc23)cc1	–	–	57	–	–	54	48
CCN(CCn1cccn1)C(=O)c1ccc2nc(Cc3ccc(OC)cc3)oc2c1	–	–	–	–	–	·	·
CC1(C)Cc2c(sc3ncnc(NNC(=S)NCc4ccccc4)c23)CO1	87	–	54	–	–	63	84
C#CCOCCOCCOCCNc1nc(N2CCN(C(=O)[C@H](CC(N)=O)n3cc(C(N)[C@H](C)CC)nn3)CC2)nc(N2CCN(C(=O)[C@H](CC(N)=O)n3cc(C(N)[C@@H](C)CC)nn3)CC2)n1 (stereo not given in full)	·	–	–	–	·	·	·
COc1ccccc1-c1nnc(Sc2nc([N+](=O)[O-])nn2C)o1	–	–	78	–	–	99	50
CC1CCc2cc(F)cc3c(O)c(C(=O)NCC4CCCO4)c(=O)n1c23 (stereo not given)	–	–	71	–	–	44	–
CCc1ccc(NC(=O)C2=CC(c3cccs3)=NS(=O)(=O)N2C)cc1	–	–	71.6	–	–	57.4	44.2
CCOC(=O)c1nnc(-c2ccc(C)cc2)nc1Oc1ccc(Cl)cc1Cl	–	–	–	–	–	·	·
CCOC(=O)c1ccc([N+](=O)[O-])c(CS(=O)(=O)c2ccc(Cl)cc2)c1	–	–	–	–	–	·	·
O=C(N/N=C/c1ccc([N+](=O)[O-])o1)c1cc(-c2ccncc2)nc2ccccc12	–	–	62	–	–	52	44
Cn1c(NC(=O)c2ccc(F)cc2)nc2ccccc21	–	–	–	–	–	·	·
CC(C)(CN1CCNCC1)NS(=O)(=O)c1ccc(Cl)cc1	·	–	61	–	·	–	·
Cc1ccc(CNC(=O)CCS(=O)(=O)c2ccc3c(c2)CC(C)N3C(=O)C2CC2)cc1 (stereo not given)	–	–	63	–	–	49	50
COc1cccc2c1OC1(C)CC2N(C(=O)c2ccco2)C(=S)N1c1ccc(F)cc1 (stereo not given)	–	–	65.2	–	–	53.1	70.3
O=C(O)CC/C(=N/NC(=O)c1ccc(-c2ccccc2)cc1)c1ccccc1	–	–	–	–	–	·	·
Nc1c(S(=O)(=O)c2cccc(Cl)c2)c2nc3ccccc3nc2n1/N=C/c1ccc(O)c(O)c1	89	–	84	–	–	–	·
COc1cccc(C(=O)Nc2ncc3c(n2)CC(c2ccc(OC)cc2OC)CC3=O)c1 (stereo not given)	–	–	59	–	·	51	57
CCOC(=O)c1ccc(N=c2sc(C(=O)OC)cc(=O)n2Cc2ccco2)cc1	–	–	55	–	92	–	·
O=C(CCc1nnc2ccc(N3CCC4(CC3)OCCO4)nn12)NCc1ccc(F)cc1	–	–	–	–	–	·	·
COc1ccc(NC(=O)CN(C)C(=O)c2ccc(NS(=O)(=O)c3cccc([N+](=O)[O-])c3)cc2)cc1	–	–	–	–	–	·	·
Cc1cc(O)c(C2=Nc3ccccc3SC(c3ccc(Cl)cc3)C2)c(=O)o1 (stereo not given)	–	–	–	–	–	·	·
N#C/C(C(=O)NCc1ccccc1)=C1/N=C(NC(=O)c2ccco2)c2ccccc21	–	–	65.3	–	–	–	·
CN(C)c1nc(N/N=C\c2ccc(Cl)c([N+](=O)[O-])c2)nc(Nc2ccc(F)cc2)n1	–	–	72	–	–	–	·
